Reference: PubChem BioAssay AID1347404 (Pan Lab, Icahn School of Medicine at Mount Sinai, 2020)
Out of some 140,000 compounds screened, about 860 (0.61%) were called active. Cut-off read from the data, not from the text of the source: active = inhibition above about 25%; inactive = the rest. What follows is part of a selection rich in actives, with near analogues and random picks from the rest.

These compounds were tested against E3 ubiquitin-protein ligase RBX1 (Homo sapiens) + Cullin-1 (Homo sapiens) (UniProt P62877+Q13616) (assay: inhibitors of human ROC1-CUL1 ubiquitin ligase activity (AID 1347404)). Conditions: in vitro K48 di-Ub FRET, acceptor:donor ratio, 45 min; at 10 µM; stronger effect = higher value.
E3 ubiquitin-protein ligase RBX1 (Homo sapiens) + Cullin-1 (Homo sapiens), sequence (P62877 whole entry, looked up): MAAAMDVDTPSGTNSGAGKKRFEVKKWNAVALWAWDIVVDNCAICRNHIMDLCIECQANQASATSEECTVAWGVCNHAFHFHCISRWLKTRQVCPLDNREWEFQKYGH
E3 ubiquitin-protein ligase RBX1 (Homo sapiens) + Cullin-1 (Homo sapiens), sequence (Q13616 whole entry, looked up): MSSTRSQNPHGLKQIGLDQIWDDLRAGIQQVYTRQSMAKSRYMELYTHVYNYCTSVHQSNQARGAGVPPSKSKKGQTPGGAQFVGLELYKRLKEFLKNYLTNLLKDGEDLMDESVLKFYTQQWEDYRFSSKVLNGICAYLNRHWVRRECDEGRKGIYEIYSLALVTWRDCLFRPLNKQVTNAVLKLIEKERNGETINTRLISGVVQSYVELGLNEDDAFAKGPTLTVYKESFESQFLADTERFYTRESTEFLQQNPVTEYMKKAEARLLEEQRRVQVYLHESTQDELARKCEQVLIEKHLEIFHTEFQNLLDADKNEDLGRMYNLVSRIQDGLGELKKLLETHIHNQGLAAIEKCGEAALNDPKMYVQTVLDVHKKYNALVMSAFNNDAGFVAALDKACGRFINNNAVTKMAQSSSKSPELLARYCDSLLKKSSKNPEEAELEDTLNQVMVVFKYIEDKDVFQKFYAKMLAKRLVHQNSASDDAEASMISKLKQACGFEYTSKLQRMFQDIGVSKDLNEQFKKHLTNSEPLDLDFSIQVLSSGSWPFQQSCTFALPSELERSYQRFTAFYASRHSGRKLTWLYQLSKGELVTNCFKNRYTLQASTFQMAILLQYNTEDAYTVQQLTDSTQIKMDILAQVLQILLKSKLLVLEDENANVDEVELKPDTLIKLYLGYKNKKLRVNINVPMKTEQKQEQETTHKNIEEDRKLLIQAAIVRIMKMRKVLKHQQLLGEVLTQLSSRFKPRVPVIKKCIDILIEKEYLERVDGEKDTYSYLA

inhibition, inactive:
CCN(CC1CCCN(CCc2cccc(OC)c2)C1)C1CCN(C(C)=O)CC1 (stereo unspecified) -12.6%
CCOC(=O)C1=C(C)N=c2s/c(=C\c3cc(C)n(-c4ccc(Br)cc4)c3C)c(=O)n2C1c1ccccc1Cl (stereo unspecified) -10.4%
Cc1ccc(NC(=O)C(=O)NC(=O)c2n[nH]c3c2CCCC3)cc1 2.41%
COCCN(CC1CCN(Cc2ccccc2F)CC1)C(=O)CCCN1CCCCC1=O 14.5%
O=C(O)c1ccccc1C(=O)Nc1ccc(-c2cn3ccsc3n2)cc1 10.3%
COc1ccc(C(=O)Nc2ccc3nc(N4CCCCC4)cc(C)c3c2)cc1OC -8.5%
Oc1ccc2oc(SCCOCCOCCOCCSc3cc4cc(O)ccc4o3)cc2c1 0.44%
O=[N+]([O-])c1ccccc1/C=N/Nc1nc2c(s1)CCCC2 -4.02%
CCCCCOc1cccc(OCC(=O)Nc2cccc(OC)c2)c1 0.894%
CC(=O)Nc1cc(C)ccc1[N+](=O)[O-] -2.27%
Cc1ccccc1CS(=O)(=O)N1CCC(Cc2ccccc2)CC1 8.78%
COc1ccc2c(c1)OC(C)CN(Cc1ccc3cccnc3c1)C2 (stereo unspecified) 1.92%
CCOc1ccc(Cl)cc1S(=O)(=O)N1CCCCC1C (stereo unspecified) 3.07%
COc1cc(OC)c(OC)cc1CN1CC[C@@H](N2CCC(O)CC2)[C@H](O)C1 13%
COc1ccc(C(=O)CC=Nc2ccc(Oc3ccccc3Cl)cc2)cc1OC 11.3%
CC(Oc1ccc(F)cc1)C(=O)NC(C)c1ccccc1 (stereo unspecified) -5.33%
Clc1ccccc1CSc1nncn2c1cc1occc12 6.61%
O=C(NC1CCCN(CCc2ccccc2)C1)c1cccc(N2CCOCC2)c1 (stereo unspecified) 5.73%
COc1ccccc1-c1nc(CN2CCCC2c2n[nH]c(=O)[nH]2)c(C)o1 (stereo unspecified) -4.69%
CC(C)NC(=O)Cc1coc2ccc(C(C)(C)C)cc12 5.19%
CCn1c2ccccc2c2cc(C=Nc3cccc(Cl)c3C)ccc21 -4.47%
Cc1ccc(OCc2ccc(C(=O)N/N=C/c3sccc3C)cc2)cc1C -9.15%
COc1ccc(N2C(S)=C(C#N)C(=O)NC2c2ccc(-c3ccccc3Cl)o2)cc1 (stereo unspecified) 24.9%
CCOc1ccc(-n2c(Sc3c(N)c4c5c(sc4[nH]c3=O)CCC5)nnc2-c2nn(C)c(C)c2Cl)cc1 -4.22%
Cc1c(CN2CCc3[nH]nc(-c4cccc(F)c4)c3C2)cnn1C 8.08%
COC(=O)c1cccc(COC(=O)c2ccc(NC(C)=O)cc2)c1 1.6%
COc1ccc2nc(SCC#CCSc3nc4ccc(OC)cc4[nH]3)[nH]c2c1 7.63%
Cc1[nH]c2ccccc2c1C(c1cccnc1)N1CCN(c2ccc(F)cc2)CC1 (stereo unspecified) 2.08%
Cc1cccc(C(=O)Nc2ccc(C)cc2C)c1 -1.04%
Cc1[nH]nc2c1C(c1cccc(OCc3ccccc3Cl)c1)C(C#N)C(=N)O2 (stereo unspecified) -9.52%
CN(C)CCOCCOC(c1ccccc1)c1ccccc1C(F)(F)F (stereo unspecified) 0.845%
CNCC#CCOc1ccccc1C(C)(C)C -2.15%
CSc1ccc(C2C3=C(CCCC3=O)OC(=N)C2C#N)cc1 (stereo unspecified) 3.66%
CCNC(=O)N1CCNC(=O)C1CC(=O)N1CCN(c2ccc(OC)cc2)CC1 (stereo unspecified) 16.6%
CC1CCN(CC(O)COC2CC3CCC2(C)C3(C)C)CC1 (stereo unspecified) 0.492%
O=C([C@@H]1C[C@H]1c1ccccc1)N1CCOc2ccc(CN3CCN(c4ncccn4)CC3)cc2C1 -2.65%
Cc1cc(N2C(=O)C(=O)C(C(=O)c3ccc(F)cc3)C2c2ccccc2)no1 (stereo unspecified) -4.72%
Cc1ccc(N=C/C=C/c2ccc([N+](=O)[O-])cc2)cc1 6.74%
Cc1ccc(C)c(-n2nnc(C(=O)Nc3ccc(N4CCN(C)CC4)cc3)c2C)c1 12.2%
CCc1nccn1CCC(=O)NCc1nc(-c2ccc(NC(=O)c3ccc(COC)o3)cc2)oc1C -7.82%
COc1cccc(-c2nn3c(-c4cccc(C(F)(F)F)c4)nnc3s2)c1 -4.15%
CC(=O)N1N=C(c2ccc(Cl)cc2Cl)CC1c1ccccc1 (stereo unspecified) -1.24%
CCOc1cc(/C=C2/SC(=O)N(C(C)C)C2=O)ccc1O -0.43%
CCCNC(=O)c1nnn(-c2ccc(C)cc2)c1C 2.76%
c1ccc(-c2oc(-c3ccccc3)c(-c3ccccc3)c2-c2ccccc2)cc1 -5.11%
COC(=O)C1=C(C)O[C@]23CCC[C@]12CC(=O)C3 2.4%
CCOc1ccc(/C=C2\C(=O)NN(c3ccc(Cl)c(Cl)c3)C2=O)cc1OCC 1.02%
O=C(NC(=S)N1CCCC1)c1ccc(Br)o1 4.57%
CCC(C1=NN2C(=N)/C(=C\c3ccc(OC(=O)c4ccco4)cc3)C(=O)N=C2S1)c1ccccc1 (stereo unspecified) -6.1%
COc1ccccc1NC(=O)NC1CC(=O)N(CC(C)(C)C)C1 (stereo unspecified) -2.73%
Cc1ccc(C(=O)Nc2ccc(-c3nnc(SCC(=O)Nc4ccc(F)cc4)n3C)cc2)cc1 2.28%
Cc1cc(/C=C2\C(=O)NC(=S)N(c3ccc(Cl)cc3)C2=O)c(C)n1-c1ccccc1 1.69%
COc1ccc(-c2cc(-c3ccc(C)cc3)nc3sc(C(=O)Nc4ccc(C)cc4C)c(N)c23)cc1OC 7.9%
C=C(C)COc1ccc(NC(C)=O)cc1 -3.18%
CCOC(=O)c1cc(N2C(=O)c3cccc4cccc(c34)C2=O)ccc1Cl -1.46%
COc1cc(C2C3=C(CCCC3=O)OC3=C2C(=O)CCC3)ccc1OCC(=O)Nc1ccccc1 -1.19%
O=C(CC1C(=O)NCCN1CCc1ccccc1)NCCCn1ncc2ccccc21 (stereo unspecified) 0.369%
Cn1c(=O)c2c(nc(SCC(=O)Nc3ccc(OC(F)(F)F)cc3)n2Cc2cccc(Cl)c2)n(C)c1=O 10%
O=C1C2CCCN2C(=O)N1CCCCN1CCN(c2cccc(C(F)(F)F)c2)CC1 (stereo unspecified) -6.27%
CCc1ccccc1-c1nc2c(cnn2C)[nH]1 5.57%
O=C(OCc1ccccc1)c1cncc(Br)c1 -7.74%
Cc1ccc(Cl)cc1N1CCN(C(=O)C23CC4CC(CC(C4)C2)C3)CC1 -7.78%
CCn1c2ccccc2c2cc(NS(=O)(=O)c3ccc(Cl)nc3)ccc21 -11.1%
O=C(COC(=O)c1cc(Cl)c(Cl)cc1C(=O)OCC(=O)c1ccccc1)c1ccccc1 7.68%
COc1cccc(OC)c1C(=O)Oc1ccc(Br)cc1Br 3.84%
c1ccc2c(Sc3ncnc4sc5c(c34)CCCC5)c[nH]c2c1 0.643%
Cc1cc(Oc2cc(-n3[nH]c(=O)c4ccccc4c3=O)nc(-c3ccccc3)n2)cc(C)c1Cl 7.28%
O=C(c1ccco1)N(Cc1cccs1)c1ccc(O)cc1 -0.924%
Cc1cc2nc(N3CCC(C(=O)NC45CC6CC(CC(C6)C4)C5)CC3)nc(C)c2cc1C 17.1%
Cc1ccc(N2C(=O)/C(=C\c3ccc(Cl)cc3)SC2=S)cc1 8.97%
COc1cc(C(=O)O)ccc1OC(=O)C1CCCCC1 2.41%
CCN(CC1CCN(C2CCN(C)CC2)CC1)C(=O)c1occc1C 9.69%
COC(=O)c1cc2ccccc2n1C -2.5%
COc1ccccc1C(=O)Nc1ccnn1C1CCN(Cc2nccn2C)CC1 9.37%
Cc1ccc(-n2c(C)cc(/C=C3/C(=O)NC(=S)N(c4ccc(Br)cc4)C3=O)c2C)cc1 -0.744%
O=c1cc(Cl)c2ccccc2o1 -4.6%
O=C(c1ccc2c(c1)C1C=CCC1C(c1ccccc1)N2)N1CCOCC1 (stereo unspecified) -11.2%
CCN(CC)C(=O)CSc1nc2sc3c(c2c(=O)n1C)CCC3 1.01%
Cc1cc(OC(C)C(=O)N2CCN(c3ccccc3)CC2)cc(C)c1Cl (stereo unspecified) 12.3%

inhibition, active:
CCOc1cc(/C=C2/C(=O)NN(c3ccc(CC)cc3)C2=O)c(Br)c(Br)c1O 54.1%
N#CC1C(=N)OC2=C(CCC/C2=C/c2ccoc2)C1c1ccoc1 (stereo unspecified) 50.6%
O=C(O)c1cccc(N2N=C(c3ccc4c5c(cccc35)C(=O)N(c3ccccc3)C4=O)CC2c2ccccc2)c1 (stereo unspecified) 44.6%
CCC(NC1CCN(c2nc(C)c3cc(C)c(C)cc3n2)CC1)c1ccncc1 (stereo unspecified) 57.6%
O=C(O)c1cc(-c2ccc(CC3=NC(=S)N(c4ccc(Cl)cc4)C3=O)o2)ccc1Cl 101%
CC(C(=O)O)N1C(=O)/C(=C/c2ccc(N(C)C)cc2)SC1=S (stereo unspecified) 52.9%
O=C(NNc1cc(N2CCCC2)nc(N2CCCC2)n1)c1ccccc1 31.7%
Clc1ccccc1CSc1nnc(-c2ccco2)c(-c2ccco2)n1 101%
CCCN1C(=O)/C(=C\c2cn(CC(=O)O)c3ccccc23)C(=O)N(c2ccccc2)C1=S 48.9%
N#CC1=C2c3ccccc3CCC2C(c2ccco2)=NC1=O (stereo unspecified) 42%
CCN=C1CC=C(Br)C=C(C(=O)/C=C/c2ccccc2OC)C1=O 101%
C/C(=N\O)c1sc2nc3ccccc3n2c1C 26.5%
